Each structure is given as a SMILES string. Several values for one entry are separate records, joined by “and”; a condition that tells them apart may be missing. Equal entries are not always repeated. Values without a mark were called inactive. Results filed as inconclusive are left out. For some of these results: Potency and affinity values are given separately. Activity calls are given as the source filed them. Unless noted, no rule for the calls is given here.

The conditions of experiment [1]: Ebola virus entry assay, green fluorescence channel.
The conditions of experiment [2]: Ebola virus entry assay, blue channel fluorescence.
The conditions of experiment [3]: Ebola virus entry assay, ratio channel.
A short description of experiment [4]: qHTS assay for small molecule agonists of the antioxidant response element (ARE) signaling pathway measured by Nrf2-dependant transcriptional activity (AID 720636; active = well fitted curve in the direction sought with a large enough effect in the repeat runs; an effect the other way counts as inactive or inconclusive;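 also: HepG2 cells with an ARE-driven luciferase reporter; % of control where 0% means no effect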). Conditions: ARE-luc HepG2, Nrf2 luciferase reporter, 16 h; series mostly up to 92.4 µM. A digest of the protocol:
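Cells: ARE-luc HepG2 with Nrf2-responsive luciferase. Medium contained 1% dialyzed FBS. Compound exposure lasted 16 hr at 37 C and 5% CO2, followed by ONE-Glo luciferase detection.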
On the technique in general: In qHTS, concentration-response curves come from the screen itself.

Experiment [5] can be described thus: qHTS assay for small molecule antagonists of the retinoid-related orphan receptor gamma (ROR-gamma) signaling pathway - cell viability counter screen (AID 720652; active = well fitted curve in the direction sought with a large enough effect in the repeat runs; an effect the other way counts as inactive or inconclusive;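 also: CHO reporter cells with doxycycline-induced ROR-gamma expression; compound exposure lasted 16 hr before ATP read; % is scaled to controls: 0 for no effect and ±100 for the full control effect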). As to conditions: RORgamma reporter cell line viability counter screen; series mostly up to 92.2 µM. A digest of the protocol:
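Cytotoxicity counter screen: intracellular ATP (CellTiter-Glo luminescence) measured in the doxycycline-induced CHO RORE-luciferase reporter line after 16 hr compound exposure at 37 C, 5% CO2.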

The nature of experiment [6]: qHTS assay for small molecule agonists of the antioxidant response element (ARE) signaling pathway measured by Nrf2-dependant transcriptional activity - cell viability counter screen (AID 720653; active = well fitted curve in the direction sought with a large enough effect in the repeat runs; an effect the other way counts as inactive or inconclusive; also: % is scaled to controls: 0 for no effect and ±100 for the full control effect). Conditions: ARE-bla HepG2 viability, CellTiter-Glo ATP luminescence, 16 h; max response: stronger effect = lower value. A digest of the protocol:
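Cytotoxicity counter screen: intracellular ATP quantified by CellTiter-Glo luminescence in the same ARE-bla HepG2 plates, after 16 h compound exposure and a 2 h beta-lactamase substrate step.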

Experiment [7] can be described thus: qHTS Assay for Identifying Gametocytocidal Compounds (AID 743244; active = well fitted curve in the direction sought with a large enough effect; an effect the other way counts as inactive or inconclusive;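 also: % is scaled to controls: 0 for no effect and ±100 for the full control effect; actives lower the fluorescent signal which means gametocytes are killed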). As to conditions: P. falciparum 3D7 stage III-V gametocytes, alamarBlue, 72 h; max response: stronger effect = lower value. The essentials:
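Viability read-out was resazurin reduction (alamarBlue, 24 h) measured at Ex 525/Em 598 nm. Beforehand, late-stage (III-V) 3D7 P. falciparum gametocytes at 20,000 cells/well were incubated with compound 72 h at 37C under 5% CO2.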

Experiment [8] in a line: qHTS assay for cell viability of HEK293 cells (AID 743288; active = well fitted curve in the direction sought with a large enough effect; an effect the other way counts as inactive or inconclusive; also: % is scaled to controls: 0 for no effect and ±100 for the full control effect; nearly all actives have a fitted effect of over 50% in size). As to conditions: ATP luminescence (CellTiter-Glo), 18 h; max response: stronger effect = lower value. A digest of the protocol:
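After 18 h compound exposure at 37 C, parental HEK293 cells (2,000/well) are lysed with CellTiter-Glo and luminescence is read following 30 min at room temperature.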

In experiment [9] the target is T1, Hexokinase-4 (Homo sapiens) + Glucokinase regulatory protein (Homo sapiens) (UniProt P35557+Q14397). The experiment is described as follows: qHTS assay for inhibitors of recombinant human GCK-GKRP interaction: ADP-Glo assay (AID 743206; active = well fitted curve in the direction sought with a large enough effect; an effect the other way counts as inactive or inconclusive;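 also: plate controls were DMSO plus enzyme for no effect and no enzyme for full effect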). As to conditions: ADP-Glo luminescence, 60 min, 0% = vehicle-only wells with enzyme present; series mostly up to 76.9 µM. A digest of the protocol:
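Pin-transferred compounds meet a 15 nM GST-GCK/15 nM FLAG-GKRP/2 uM S6P mix (dispense concentrations). ATP is then added to 0.4 mM final with 5 mM glucose, and the reaction runs 60 min at room temperature. ADP is quantified luminescently.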

Experiment [10] deals with T1, Hexokinase-4 (Homo sapiens) + Glucokinase regulatory protein (Homo sapiens). The experiment is described as follows: qHTS assay for inhibitors of recombinant human GCK-GKRP interaction: HTRF assay (AID 743207; active = well fitted curve in the direction sought with a large enough effect; an effect the other way counts as inactive or inconclusive;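 also: 0% = DMSO with GCK present and -100% = DMSO wells lacking GCK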). Conditions: recombinant GCK-GKRP HTRF binding, 60 min; series mostly up to 57.5 µM. A digest of the protocol: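 GST-GCK and FLAG-GKRP (5 nM each) were combined with 2 uM S6P in pH 7.1 Hepes/MgCl2/KCl/DTT buffer, then compound and anti-FLAG XL665/anti-GST K antibodies were added. After 60 min at room temperature, HTRF 665/615 nm emission was read.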
For efficacy in this document: 0% is about no effect.

T1 sequence (P35557 whole entry, looked up): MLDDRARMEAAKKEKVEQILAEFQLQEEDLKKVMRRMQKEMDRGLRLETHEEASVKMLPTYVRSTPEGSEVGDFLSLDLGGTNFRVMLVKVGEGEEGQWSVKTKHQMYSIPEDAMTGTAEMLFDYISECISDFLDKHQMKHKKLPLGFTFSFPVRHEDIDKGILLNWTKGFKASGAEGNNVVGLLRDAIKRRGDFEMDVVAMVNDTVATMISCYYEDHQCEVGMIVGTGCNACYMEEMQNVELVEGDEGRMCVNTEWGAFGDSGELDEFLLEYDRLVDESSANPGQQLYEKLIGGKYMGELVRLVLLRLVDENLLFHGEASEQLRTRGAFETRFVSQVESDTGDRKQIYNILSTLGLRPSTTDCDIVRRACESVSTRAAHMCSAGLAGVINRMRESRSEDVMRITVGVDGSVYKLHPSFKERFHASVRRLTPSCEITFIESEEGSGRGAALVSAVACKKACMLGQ
T1 sequence (Q14397 whole entry, looked up): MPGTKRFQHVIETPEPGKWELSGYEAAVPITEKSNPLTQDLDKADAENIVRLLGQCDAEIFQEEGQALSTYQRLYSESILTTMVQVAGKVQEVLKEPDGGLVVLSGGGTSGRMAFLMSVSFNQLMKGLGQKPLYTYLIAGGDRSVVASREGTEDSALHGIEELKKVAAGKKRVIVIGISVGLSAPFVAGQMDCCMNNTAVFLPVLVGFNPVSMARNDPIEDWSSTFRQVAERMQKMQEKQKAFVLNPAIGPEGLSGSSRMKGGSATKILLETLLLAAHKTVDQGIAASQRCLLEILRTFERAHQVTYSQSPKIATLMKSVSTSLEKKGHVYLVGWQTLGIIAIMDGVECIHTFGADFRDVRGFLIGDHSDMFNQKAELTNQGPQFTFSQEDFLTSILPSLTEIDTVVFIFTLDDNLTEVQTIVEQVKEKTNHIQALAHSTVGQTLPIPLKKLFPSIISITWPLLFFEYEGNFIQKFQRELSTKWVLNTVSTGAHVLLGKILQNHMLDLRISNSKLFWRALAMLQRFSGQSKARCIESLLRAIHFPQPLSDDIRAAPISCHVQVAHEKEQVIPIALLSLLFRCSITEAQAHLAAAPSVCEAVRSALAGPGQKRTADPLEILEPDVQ

With `CCCCCCCCCCCCCC[N+](C)(C)Cc1ccccc1`, the efficacy in [1] was -210%. Further, the AC50 (usually the concentration at which the activity in the assay is half-maximal) in [2] is 39.8 µM (active); in [3] it was 25.1 µM (active).
As to `Cc1cccc(C)c1NC(=O)CN1CCN(CCCC(c2ccc(F)cc2)c2ccc(F)cc2)CC1`, in experiment [1], the efficacy was 109%. For the same compound, the half-maximal activity concentration (AC50) in experiment [2] and in experiment [3] was 3.16 µM (active) each time.
As for `COc1cccc2c1C(=O)c1c(O)c3c(c(O)c1C2=O)C[C@@](O)(C(=O)CO)C[C@@H]3O[C@H]1C[C@H](N)[C@H](O)[C@H](C)O1`, the efficacy in experiment [1] was 89.6%. Further, the AC50 in experiment [2] is 15.8 µM (active); in [3], 14.1 µM (active).
Turning to `CCOP(=S)(OCC)Oc1cc(C)nc(C(C)C)n1`, the Potency result in experiment [4] and in experiment [5] was “inactive” throughout. Further, the max response in experiment [6] is 0.528% and 11.7%; in [7], 18.9%; in [8], 0.702% and -4.39%. For the same compound, in experiment [1], the efficacy was 13.4%. In addition, the call in experiment [2] and in experiment [3] was inactive.
With `COc1cc(Nc2c(C#N)cnc3cc(OCCCN4CCN(C)CC4)c(OC)cc23)c(Cl)cc1Cl`, the efficacy in [1] is 56%. Further, the AC50 in experiment [2] is 2.82 µM (active); in experiment [3] it was 1.41 µM (active).
In the case of `COC(=O)Nc1nc2ccc(C(=O)C3CC3)cc2[nH]1`, the efficacy in [1] is 69.7%. The figures for the half-maximal activity concentration (AC50) in experiment [2] and in experiment [3] were 8.91 µM (active) and 7.94 µM (active), respectively.
With `OCCOc1ccccc1`, the Potency entry in [4] and in experiment [5] was “inactive” throughout. Besides, the max response in experiment [6] is -0.196% and 2.04% and -9.12%; in [7], 3.27% and 3.36%; in experiment [8] it was -3.53% and -2.57% and -13.5%. Besides, the efficacy in experiment [1] was -12.5%. In addition, the compound was classed as inactive in experiment [2] and in [3].
For the compound `CCCCOCCOCCOCc1cc2c(cc1CCC)OCO2`, in experiment [1], the efficacy is -21%. The compound was classed as inactive in experiment [2] and in [3].
Turning to `CC1=C(/C=C/C(C)=C/C=C/C(C)=C/C(=O)Nc2ccc(O)cc2)C(C)(C)CCC1`, in experiment [1], the efficacy was -119%. Moreover, the half-maximal activity concentration (AC50) in experiment [2] was 39.8 µM (active). Also, the result in experiment [3] was inactive.
For `CC/C=C(\C(=O)N[C@@H]1C(=O)N2C(C(=O)OCOC(=O)C(C)(C)C)=C(COC(N)=O)CS[C@H]12)c1csc(N)n1`, in experiment [1], the efficacy is 11.1% and -32.9%. The compound was classed as inactive in experiment [2] and in [3].
Consider `CN1CC[C@H](c2c(O)cc(O)c3c(=O)cc(-c4ccccc4Cl)oc23)[C@H](O)C1`, for which the efficacy in experiment [1] was 58.1%. The call in experiment [2] and in experiment [3] was inactive.
For `CCCCCCCCCCCCCCCC[N+](C)(C)CC`, in [1], the efficacy was -76.8%. The AC50 was 25.1 µM (active) in experiment [2] and 11.2 µM (active) in experiment [3].
Turning to `Cn1cnc2c(F)c(Nc3ccc(Br)cc3Cl)c(C(=O)NOCCO)cc21`, in experiment [1], the efficacy was 24.6%. Moreover, the result in experiment [2] and in experiment [3] was inactive.
On to `C=CC(=O)Nc1cc2c(Nc3ccc(F)c(Cl)c3)ncnc2cc1OCCCN1CCOCC1`, for which the efficacy in experiment [1] was 99.2%. Besides, the concentration at half-maximal activity (AC50) in experiment [2] was 3.16 µM (active); in experiment [3], 2.82 µM (active).
The like results for `Cc1nc(N)nc(N)c1-c1ccc(Cl)c(Cl)c1` were, in that order, -23%, 12.6 µM (active) and 28.2 µM (active).
Regarding `C#CCOC(C(=O)OCCN(C)C)(c1ccccc1)c1ccccc1`, in experiment [7], the max response was -0.509%. Also, the efficacy in experiment [1] was 46%. Further, the AC50 in experiment [2] is 12.6 µM (active); in [3], 14.1 µM (active).
Regarding `Cc1ccc(S(=O)(=O)N[C@@H](CCCCN)C(=O)CCl)cc1`, the outcome in experiment [9], in experiment [10] and in [3] was inactive. In addition, in [1], the efficacy is 32.6%. For the same compound, the half-maximal activity concentration (AC50) in experiment [2] is 14.1 µM (active).

Source of the values: PubChem BioAssay (NCATS).
